Bioassay records as filed in PubChem.
This is one part of a sample in which hits are shown more often than they occur.
NS1 inh – blocks influenza NS1 protein function | actives 0.4% (n = 270,000) | Potency, µM (titrated, usually from 46.1 µM), for inactives: at the top dose activity, positive = more growth; calls by dose curve; further: actives are rising curves; nearly all actives have a fitted effect of over 50% in size
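In this qHTS, NS1 from influenza A is expressed in budding yeast, where it slows growth. Cells are switched from glucose to 2% galactose medium (pH 6.0, -URA), treated with compound, and growth recovery is read at OD600.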
Cruzain noTriton – cruzain (T. cruzi) inhibition without detergent | P25779 | purified cruzain, Z-FR-AMC fluorescence, no detergent | Potency, µM, for the others: max response, negative = inhibition, usual class: inhibitors | actives 2.3% (n = 200,000) | AID 1476;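 further: plate controls were enzyme without inhibitor for no effect and buffer without enzyme for full effect; nearly all actives have a fitted effect of over 40% in size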
Target sequence (P25779 123-467 limits assumed): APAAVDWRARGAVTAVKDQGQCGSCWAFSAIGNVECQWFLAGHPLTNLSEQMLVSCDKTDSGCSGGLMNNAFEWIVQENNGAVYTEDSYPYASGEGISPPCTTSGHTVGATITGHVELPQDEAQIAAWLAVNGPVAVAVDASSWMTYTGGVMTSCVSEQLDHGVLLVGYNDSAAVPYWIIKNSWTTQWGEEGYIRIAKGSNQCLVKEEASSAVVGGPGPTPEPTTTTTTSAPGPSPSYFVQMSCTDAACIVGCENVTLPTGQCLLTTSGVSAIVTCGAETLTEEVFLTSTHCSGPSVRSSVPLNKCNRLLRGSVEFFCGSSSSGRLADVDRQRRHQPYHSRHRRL
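Detergent-free condition (0.00005% Triton X-100) in acetate buffer pH 5.5 with DTT. 1.5 nM enzyme and compound were pre-mixed 15 min, then 2 uM Z-FR-AMC substrate added; reaction progress from fluorescence change between first and third reads (60 s).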
Cruzain inh Det – blocks cruzain activity in presence of Triton detergent. Potency, µM, without a hit: max response, negative = inhibition, usual class: inhibitors. actives 0.43% (n = 200,000). P25779. purified cruzain, Z-FR-AMC fluorescence, 0.01% Triton;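 further: plate controls were neutral wells for no effect and buffer without enzyme for full effect; nearly all actives have a fitted effect of over 40% in size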
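Compounds were screened in titration against cruzain (1.5 nM) with 0.01% Triton X-100 to counter colloidal aggregation. Activity was the AMC fluorescence increase over 60 s after adding 2 uM Z-FR-AMC at pH 5.5.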
* marks the source's active call; other numbers are inactive results. Unless noted, the call rests on the fitted dose curve; in most records, active means well fitted curve in the direction sought with a large enough effect; inconclusive means small, poorly fitted or top-dose-only effect, or another doubt; inactive means no such curve, though single readings can be large; an effect the other way counts as inactive or inconclusive. Potency means the concentration at half of the fitted maximal effect.

For O=C(CSc1ccc(C(F)(F)F)cc1[N+](=O)[O-])Nc1ccc2ccccc2c1 the results were NS1 inh -6%, Cruzain noTriton 13µM* and Cruzain inh Det -4%.
For O=C(CC1N=C2c3ccccc3N=C(SCc3ccc(Cl)cc3)N2C1=O)NCCc1ccccc1 (stereo not given) the results were Cruzain noTriton -13% and Cruzain inh Det -5%.
`COc1ccc(S(=O)(=O)N2CCc3ccccc3C2)cc1` gave NS1 inh -7%.
Cc1ccc(-c2nnn(CC(=O)N(c3ccccc3)C(C(=O)NC3CCCC3)c3ccncc3)n2)o1 (stereo not given) was read as NS1 inh 2%.
Screening Cc1cc(NC(=O)c2ccc3c(c2)C(=O)N(C2CCCCC2)C3=O)no1 returned NS1 inh 0%, Cruzain noTriton 6.3µM* and Cruzain inh Det 6%.
COC(=O)[C@H](COC(C)(C)C)NC(=O)O[C@H]1C(=O)c2ccc(OC)cc2O[C@@H]1c1ccc2c(c1)OCO2 was read as Cruzain noTriton 0% and Cruzain inh Det -1%.
For CCCOc1ccc(-c2c(C(=O)N/N=C/c3ccc(OCC)cc3)nnn2-c2nonc2N)cc1 the results were NS1 inh 14%, Cruzain noTriton 10µM* and Cruzain inh Det -15%.
`Cc1cc(C)cc(NS(=O)(=O)c2ccc3[nH]cc(C(=O)NCCc4ccccc4)c(=O)c3c2)c1` gave Cruzain noTriton inconclusive and Cruzain inh Det -2%.
Screening CCOc1ccc(-n2nc3ccc(NC(=O)c4ccc5c(c4)OCCO5)cc3n2)cc1 returned NS1 inh -5%, Cruzain noTriton 13µM* and Cruzain inh Det -3%.
CC(NC(=O)COC(=O)c1cc(NS(=O)(=O)c2ccc(Cl)c([N+](=O)[O-])c2)ccc1O)C1CC2CCC1C2 (stereo not given) was read as NS1 inh inconclusive, Cruzain noTriton 6.3µM* and Cruzain inh Det -10%.
For COc1ccc2c(c1)O[C@H](c1ccc3c(c1)OCO3)[C@@H](OC(=O)Nc1ccc(OC(F)F)cc1)C2=O the results were Cruzain noTriton -7% and Cruzain inh Det 1%.
CCOC(=O)c1c(N2C(=O)Nc3cc(Cl)c(Cl)cc3N2O)sc2c1CCCCC2 was read as NS1 inh 5%, Cruzain noTriton 14% and Cruzain inh Det 25µM*.
`Cc1cnc(CNc2cc(-c3ccoc3)ncn2)cn1` gave Cruzain noTriton 23% and Cruzain inh Det 0%.
`Cc1c(Cc2ccccc2)c(=O)oc2c(C)c(OCC(=O)Nc3ccc(C#N)cc3)ccc12` gave NS1 inh 5%, Cruzain noTriton 13µM* and Cruzain inh Det -8%.
For O=C(c1ccc(CS(=O)(=O)c2c(Cl)cccc2Cl)o1)N1CCN(c2ccccc2)CC1 the results were Cruzain noTriton 4% and Cruzain inh Det 1%.
Cc1ccc(C)c(CN2C(=O)c3ccccc3S(=O)c3ccc(C(=O)NCCc4ccc(Cl)cc4)cc32)c1 (stereo not given) was read as Cruzain noTriton 6.3µM* and Cruzain inh Det 0%.
For O=C(c1ccc2c(c1)N(Cc1cccc(Cl)c1)C(=O)c1ccccc1S2(=O)=O)N1CCN(c2cccc(C(F)(F)F)c2)CC1 the results were Cruzain noTriton 5µM* and Cruzain inh Det -2%.
Cn1c(N)c(C(=O)COC(=O)c2cc(C(F)(F)F)nc3ccccc23)c(=O)n(Cc2ccccc2)c1=O was read as NS1 inh inconclusive, Cruzain noTriton 0% and Cruzain inh Det -6%.
CC1CCCCN1C(=O)CSc1nc2cc3c(cc2c(=O)n1Cc1ccc2c(c1)OCO2)OCO3 (stereo not given) was read as NS1 inh -9%, Cruzain noTriton inconclusive and Cruzain inh Det 0%.
Screening O=C1c2cccc3cccc(c23)C(=O)N1c1ccc2ncccc2c1 returned NS1 inh 8%, Cruzain noTriton inconclusive and Cruzain inh Det 18µM*.
`O=C(Nc1ncc(Cc2cccc(Cl)c2Cl)s1)c1ccc([N+](=O)[O-])cc1` gave NS1 inh inconclusive, Cruzain noTriton -22% and Cruzain inh Det 4%.
Screening FC(F)(F)c1ccc(-c2noc(-c3ccccc3)c2I)cc1 returned Cruzain noTriton inconclusive and Cruzain inh Det -3%.
Screening COc1ccccc1C(=O)NNC(=S)NC(=O)c1cccs1 returned NS1 inh 3%.
`NCC[C@H](O)C(=O)N[C@H]1C[C@@H](N)[C@@H](O[C@H]2O[C@@H](CN)[C@@H](O)[C@@H](O)[C@@H]2O)[C@@H](O)[C@@H]1O[C@H]1O[C@@H](CO)[C@@H](O)[C@@H](N)[C@@H]1O` gave Cruzain noTriton 0% and Cruzain inh Det -1%.
O=C(Nc1ccccc1)c1nc2ccccc2s1 was read as NS1 inh 3%, Cruzain noTriton -5% and Cruzain inh Det -7%.
O=[N+]([O-])c1ccc(N/N=C/c2cccc(O)c2)cc1 was read as NS1 inh -81%.
For Cc1ccc(Cl)cc1NC(=O)Cn1cc2c(n1)CCCCC2 the results were Cruzain noTriton -4% and Cruzain inh Det -2%.
`CC(=O)N1CCC2(CCCN(C(=O)Nc3cccc(C#N)c3)C2)CC1` gave Cruzain noTriton 3% and Cruzain inh Det 2%.
O=C1N=C(N2CCN(c3cccc4ccccc34)CC2)S/C1=C/c1cccs1 was read as NS1 inh 7%, Cruzain noTriton 20µM* and Cruzain inh Det -10%.
